# BAZ2B block: inhibitors of human BAZ2B bromodomain; AlphaScreen BAZ2B-H3K14Ac peptide displacement; Potency, µM (highest dose often 114 µM), for inactives: at the top dose activity change, negative = inhibition, hits mostly inhibitors; hit rate 4.4% among 360,000; note: % is set by controls: 0 for no effect and ±100 for the full control effect; nearly all actives have a fitted effect of over 60% in size
#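 Complex of BAZ2B and biotin-H3K14Ac (50 nM apiece) forms over 30 min at RT, then faces library compounds up to 110 uM for another 30 min; AlphaScreen beads added, 20 min dark incubation, luminescence read.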
# JMJD2A Tudor inh: blocks the human JMJD2A Tudor domain; O75164; AlphaScreen JMJD2A-Tudor / H3K4me3 peptide binding; Potency, µM (highest dose often 114 µM), without a hit: at the highest dose activity change, negative = inhibition, hits mostly inhibitors; hit rate 4.4% among 390,000; AID 504339; note: % is set by controls: 0 for no effect and ±100 for the full control effect; nearly all actives have a fitted effect of over 50% in size
# G9a block: blocks human histone lysine methyltransferase G9a; Potency, µM (titrated, usually from 102 µM), for the others: top-dose activity, negative = inhibition, hits mostly inhibitors; G9a H3K9 monomethylation, AlphaScreen, 2 h; AID 504332; hit rate 8.8% among 350,000; Q96KQ7; note: % is set by controls: 0 for no effect and ±100 for the full control effect; nearly all actives have a fitted effect of over 75% in size
# Target sequence (Q96KQ7 913-1193 limits assumed): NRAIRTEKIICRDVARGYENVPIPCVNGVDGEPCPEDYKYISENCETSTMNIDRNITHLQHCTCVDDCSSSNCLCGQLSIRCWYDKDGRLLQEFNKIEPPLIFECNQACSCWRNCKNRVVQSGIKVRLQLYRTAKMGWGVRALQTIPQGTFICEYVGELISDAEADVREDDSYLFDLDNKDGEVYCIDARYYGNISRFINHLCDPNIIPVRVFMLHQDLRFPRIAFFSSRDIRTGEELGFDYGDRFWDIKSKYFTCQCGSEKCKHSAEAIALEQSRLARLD
#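 Enzyme 20 nM + cpd, 15 min RT; add b-H3K9 pep 500 nM / SAM 20 uM; 2 h RT; anti-H3K9me1 Ab 0.5 ug/mL + SA donor / anti-rabbit acceptor beads 20 ug/mL each, 10 min; AlphaScreen read.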
# Sfp PPTase inh: inhibitors of Bacillus subtilis Sfp phosphopantetheinyl transferase | hit rate 3.5% among 310,000 | Biochemical Sfp PPTase activity, qHTS | Potency, µM, for the others: largest response in the series, negative = inhibition, actives largely listed as inhibitors | Q9F4F7;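 note: the enzyme is Sfp with the accession as filed and its product quenches rhodamine fluorescence; 0% = enzyme reaction without inhibitor and -100% = no enzyme wells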
#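 Fluorescence-quenching assay: 15 nM Sfp-PPTase preincubated 15 min at room temperature with compound, then 5 uM rhodamine-CoA and 12.5 uM BHQ-2-labelled YbbR peptide added. Fluorescence (ex 525/em 598 nm) read at start and after 30 min; difference gives rate.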
# HP1b chromo inh: inhibitors of HP1-beta chromodomain binding to methylated histone tails. hit rate 0.56% among 390,000. AlphaScreen HP1-beta / biotin-H3K9me3 peptide binding. Potency, µM (top dose mostly 114 µM), for inactives: at the top dose activity change, negative = inhibition, usual class: inhibitors. P83916; note: nearly all actives have a fitted effect of over 70% in size
# Target sequence (P83916 whole entry, looked up): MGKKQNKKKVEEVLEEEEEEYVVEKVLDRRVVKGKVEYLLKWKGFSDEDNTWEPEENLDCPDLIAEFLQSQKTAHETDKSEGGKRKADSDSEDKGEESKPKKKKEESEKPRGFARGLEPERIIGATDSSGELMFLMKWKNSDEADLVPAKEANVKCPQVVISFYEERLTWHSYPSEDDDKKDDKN
#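 AlphaScreen: HP1-beta (50 nM) preformed 30 min with biotin-H3(1-18)K9me3 peptide (50 nM) in PBS pH 7.4, 0.01% Tween-20. Compound added for 30 min at RT, then streptavidin donor/nickel chelate acceptor beads (10 ug/mL) for 30 min.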
# * hit, by the source's call; ? = inconclusive; / = no result given; ! = not confirmed by another sample; [ ] = dose if it differs, or a comment. An excerpt weighted towards active compounds, which were near 12% of everything screened. Calls come from the whole dose curve; as a rule, active = well fitted curve in the direction sought with a large enough effect; inconclusive = small, poorly fitted or top-dose-only effect, or another doubt; inactive = no such curve, though single readings can be large; an effect the other way counts as inactive or inconclusive. Potency is the fitted concentration of half-maximal effect.
SMILES,BAZ2B block,JMJD2A Tudor inh,G9a block,Sfp PPTase inh,HP1b chromo inh
CSc1ccc(C2CC(=O)Oc3c2c(=O)n(C)c2ccccc32)cc1 (configuration not stated),-9%,0%,9%[59 µM],/,32%
CON=C(C(=O)NC1C(=O)N2C(C(=O)O)=C(CSc3nc(=O)c(=O)[nH]n3C)CSC12)c1csc(N)n1 (configuration not stated),/,50µM*,/,/,-11%
CN(Cc1cnc2nc(N)nc(N)c2n1)c1ccc(C(=O)N[C@@H](CCC(=O)O)C(=O)O)cc1,/,-6%,7.5µM*!,?,30%
S=c1sc2c(Cl)ncnc2n1-c1ccccc1,-23%,1%,45µM*,5%,26%
C[C@H](NC(=O)CNC(=O)[C@@H](NC(=O)[C@H](Cc1ccccc1)NC(=O)CNC(=O)CNC(=O)[C@@H](N)Cc1ccccc1)[C@@H](C)O)C(=O)N[C@@H](CCCN=C(N)N)C(=O)N[C@@H](CCCCN)C(=O)N[C@@H](CO)C(=O)N[C@@H](C)C(=O)N[C@@H](CCCN=C(N)N)C(=O)N[C@H](CN)CCCCN,/,/,10%[59 µM],17%,/
Cc1ccc(N2C(=O)CS(=O)(=O)CC2=O)cc1,-18%,-6%,32µM*,7%,63%
c1ccc2sc(SN3CCOCC3)nc2c1,3%,40µM*,?,-23%,?
N#Cc1c(N)oc(-c2ccco2)c1-c1ccco1,?,?,45µM*,32µM*,-7%
Cc1ccc(-n2cc(-c3ccccc3)c3c(NC4CCCC4)ncnc32)cc1,-18%,-15%,-32%[59 µM],/,29%
CCSC1=N/C(=C\C=C2/Oc3ccccc3N2CC)C(=O)S1,32µM*,35µM*,13µM*,-7%,?
CC(=O)c1c(C)[nH]c(C(=O)CN2C(=O)NC3(CCCCC3)C2=O)c1C,6%,-10%,-27%,/,2%
COC(=O)c1ccc(NC(=S)NNC(=O)CC(C)C)cc1,-1%,-23%,10µM*,45µM*,-12%
CCOC(=O)CSc1nnc2n(-c3ccccc3)c(=O)c3c4c(sc3n12)CC(C(C)(C)C)CC4 (configuration not stated),?,-32%,-37%[59 µM],/,2%
COc1cc(NC(C)CCc2ccccc2)cc(OC)c1OC (configuration not stated),?,45µM*,/,-20%,?
CCOC(=O)N1CCN(C(=O)C(NC(=O)c2ccc(C(C)(C)C)cc2)C(C)C)CC1 (configuration not stated),7%,0%,16%[12.7 µM],/,42%
O=C(c1cnccn1)N1CCC2(CCCN(c3ccccc3)C2)CC1,/,/,1%[12.7 µM],13%,/
Cc1cccc(C)c1-n1nnnc1SCC(=O)N1CCNC1=O,3%,3%,45µM*,/,29%
C#CCOc1ccc(-c2nnc(Nc3cccc(C)c3)c3ccccc23)cc1,2%,-16%,9%[59 µM],/,34%
Cc1ccc(CN(C)C(=O)c2cc(Br)c(Br)s2)o1,3%,-11%,45µM*,79µM*,34%
COc1ccccc1NC(=O)CSCc1cc(=O)n2c(C)csc2n1,-24%,-11%,5%,10%,42%
Cc1nc(N2CCOCC2)c2c(C(=O)N(C)Cc3ccccc3)c(C)oc2n1,13%[57.1 µM],-10%,-22%[59 µM],/,47%
Cc1cc(N2CCN(C)CC2)nc2ccc(NC(=S)NCCCN3CCc4ccccc4C3)cc12,?,-26%,40µM*,8%,-7%
CCSc1ccccc1C(=O)NCc1ccco1,0%,-23%,10µM*,15%,5%
C=CCNC(=O)CN1CCC(O)(c2ccccc2)CC1,13%,-10%,1%[59 µM],7%,27%
COC(=O)C1CCN(C(=O)c2cc(-c3ccco3)nc3ccccc23)CC1,/,28µM*,/,/,?
SMILES,BAZ2B block,JMJD2A Tudor inh,G9a block,Sfp PPTase inh,HP1b chromo inh
COc1cc(/C=N/NC(=O)c2ccc3ccccc3c2)ccc1Oc1ccc([N+](=O)[O-])cn1,-32%,25µM*,1.8µM*,2%,12%
Cc1cc(C)c2c(N)c(C(=O)N/N=C/c3ccccc3)sc2n1,-3%,9%,-3%[59 µM],7%,54%
CCN(c1cccc(C)c1)S(=O)(=O)c1ccc2[nH]cc(C(=O)NCCCOC)c(=O)c2c1,1%,-6%,-15%[59 µM],/,15%
O=C(/C=C/N1CCOCC1)c1cc2ccccc2o1,2%,-18%,10µM*,-6%,28%
COc1ccc(/C=C2\SC(N)=NC2=O)cc1Br,?,-35%,/,-27%,17%
O=C(O)c1cc(-c2ccc(C(F)(F)F)cc2)nc2n[nH]c(-c3ccccc3)c12,-26%,-15%,-15%[59 µM],/,38%
CSc1nsc(NC(=O)OCc2ccc(Cl)cc2)n1,8%,-2%,/,11%,61%
CCOc1ccc(C(=O)Nc2ccc3c(c2)N(C(C)=O)CCC3)cc1OCC,0%,-1%,13%[59 µM],/,47%
CCc1ccc2[nH]c(=O)c(C(c3nnnn3CCOC)N3CCN(c4ccccc4F)CC3)cc2c1 (configuration not stated),-36%,-29%,?,8.9µM*,6%
COC(=O)[C@@]1(Cc2ccc(F)cc2)[C@H]2c3cc(C(=O)N(C)C)n(Cc4ccc(C)o4)c3C[C@H]2CN1C(=O)c1ccccc1,/,/,/,16µM*,/
CN(C)C(CNC(=O)c1cnc(Cl)c(Cl)c1)c1ccccc1 (configuration not stated),56µM*,20µM*,?,?,?
Fc1ccccc1/C=C1\CCCC2=C1Nc1nnnn1C2c1ccccc1F (configuration not stated),-4%,-25%,50µM*,-25%,23%
Oc1cc2c(c(Cl)c1O)CCNC[C@H]2c1ccccc1,/,/,/,79µM*,/
Cc1ccc2c(=O)c3ccccc3n(CCCN)c2c1C,/,/,3%[59 µM],-14%,/
O=C(NCCF)C1Nc2ccc(OC(F)(F)F)cc2C2C=CCC12 (configuration not stated),/,-35%,/,/,9%
CCOC(=O)c1ccc(NC(=O)CSc2nccn2Cc2ccc(OC)cc2)cc1,?,?,?,/,-7%[57 µM]
CCOc1c(Br)cc(CNc2ccc(N3CCN(C(C)=O)CC3)cc2)cc1OC,40µM*,50µM*,28µM*,-16%,-23%
Cc1noc(-c2ccccc2OCC(=O)Nc2cccc([N+](=O)[O-])c2)n1,?,50µM*,?,/,-21%
CCc1ccc2c(c1)/C(=N/N(C)C(=S)NC)C(=O)N2,10µM*,?,-70%[59 µM],?,?
COc1ccc(NC(=O)CN(C)CC(=O)Nc2ccc3c(c2)CCC3)cc1,-22%,-17%,-19%,17%,16%
Clc1ccccc1OCCCCN1CCCC1,?,3.2µM*,?,-8%,?
COC(=O)c1ccccc1NC(=S)NC(=O)c1ccccc1C,-12%,-30%,?,-3%,5%
CCc1ccc(C2CC(=O)NC(SCC(=O)OC(C)C)=C2C#N)cc1 (configuration not stated),12%,-12%,?,6%,60%
